Tgondii IFNg = T. gondii growth inhibition with IFN-gamma, primary screen, cell-based | Toxoplasma gondii growth in IFN-gamma-treated host cells; hits give low values | activity change, negative = inhibition, % (test concentration not listed) | hit rate 3.8% among 69,000; in the data active means activity change below about -70%, passing the limit was not always enough;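 further: host cells are HeLa cells infected with Toxoplasma gondii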
Numbers without * were called inactive; i = inactive; ! = not active in a repeat. The full list was thinned out, with hits kept by preference.

SMILES	Tgondii IFNg
C=C1[C@@H](C)[C@H]2[C@H](Cc3ccccc3)NC(=O)[C@]23OC(=O)/C=C/[C@H](O)CCC[C@@H](C)C/C=C/[C@H]3[C@@H]1O	-97.7*
NS(=O)(=O)c1ccc(CCNC(=O)c2cc3cccnc3n(Cc3ccc(F)cc3)c2=O)cc1	-87.9*
O=C(Cc1ccc(Cl)cc1)N1CCCC2(CCCN2Cc2ccc(C(F)(F)F)cc2)C1 (configuration not stated)	2.6
CCOCC12CCCOC1CCN(CC1CC1)C2 (configuration not stated)	29.1
Cc1nc(CC(=O)N2C[C@H]3C[C@@H](C2)c2cccc(=O)n2C3)cs1	38.0
Clc1ccc(COC(Cn2ccnc2)c2ccc(Cl)cc2Cl)cc1 (configuration not stated)	-74.7*!
Cc1oc(-c2ccccc2)nc1CN1C(=O)CN=C(c2ccc(F)cc2)c2c1sc(C)c2C	-40.1
Cc1cnc(N2CCN3C[C@H](OCC4CC4)C[C@@H]3C2)nc1	-15.3
CN1CC2(CCN(c3ncnc4nc[nH]c34)CC2)CC1C(=O)O (configuration not stated)	-0.7
Cc1cccc(CN2CC[C@@H]3OCCN(S(=O)(=O)C4CC4)[C@@H]3C2)n1	-3.8
CCN1CCN(C)C(=O)C12CCN(c1cc(OC)ncn1)CC2	2.6
COc1ccc(NC(=O)c2cc3cccnc3n(Cc3ccccc3)c2=O)cc1OC	81.7
CN1CCN(Cc2cnn(C)c2)Cc2cccnc21	-1.6
COc1cccc([C@@H]2CN(C(=O)C3CCOCC3)[C@@H]3C4CCN(CC4)[C@@H]32)c1	-1.8
O=c1[nH]c2ccc(Cl)cc2c(N[C@@H]2CN3CCC2CC3)c1-c1nc2ccccc2[nH]1	-75.7*
C[C@]12CC[C@H](O)C[C@H]1CC[C@@H]1[C@@H]2C[C@@H](O)[C@]2(C)[C@@H](C3=CC(=O)OC3)CC[C@]12O	-86.6*
COc1cccc([C@@H]2CCN(Cc3n[nH]c(C)c3Cl)C[C@H]2O)c1	2.8
C[C@@H]1O[C@@H](O[C@@H]2C=C3CCC4C(CC[C@]5(C)[C@@H](c6ccc(=O)oc6)CC[C@]45O)[C@@]3(C)CC2)C(O)C(O)[C@H]1O (some centres not stated)	-79.7*
O=C(Nc1ccccc1)c1cc2cccnc2n(Cc2ccccc2F)c1=O	81.1
O=C(NCc1ccccc1Cl)c1cc2cccnc2n(Cc2ccccc2F)c1=O	78.9
O=C(NCc1cccs1)c1cc2cccnc2n(Cc2ccccc2)c1=O	-62.4
c1ccc(Cn2ccnc2)cc1	-2.5
COCCN1CCN(S(=O)(=O)C2CC2)Cc2cccnc21	-8.4
O=C(C[C@H]1C[C@@H]2CNC[C@@H]2O1)NCc1cccs1	7.1
CNC(=O)[C@@H]1CC2CN(C(=O)c3cnoc3C)CC2N1C(C)C (some centres not stated)	0.7
SMILES	Tgondii IFNg
CCn1nc(C)c(CNC(C)Cc2cccc(OC)c2)c1C (configuration not stated)	-1.1
CS(=O)(=O)N1CCc2c(CNc3ncccn3)cncc2C1	-0.9
Cc1cccc2cc(CN3CCCN4CCC[C@H]4C3)c(=O)[nH]c12	3.6
O=C(NC1CCCC1)N1CC[C@H]2[C@@H]1CCN2Cc1ccccn1	301.0
CC(NC(=O)c1cc2cccnc2n(Cc2ccc(F)cc2)c1=O)c1ccccc1 (configuration not stated)	-115.3*
CCc1ccccc1NC(=O)c1cc2cccnc2n(Cc2ccccc2)c1=O	51.4
c1cn(CC2CCC3NCCOC23)cn1 (configuration not stated)	-23.4
N#CCN1CCC2(CC1)C(=O)N(c1cncnc1)c1ccccc12	26.1
CN1CCOCC12CCN(c1nccc(C(F)(F)F)n1)CC2	25.3
CCN1C[C@@H]2[C@H](C1)OC[C@@H]2C(=O)Nc1cccnc1	-34.9
c1cncc(CN2CCC3OCCCC3(COCC3CC3)C2)c1 (configuration not stated)	60.8
COc1ccc(C2=NCC(=O)N(Cc3nc(-c4ccccc4)oc3C)c3sccc32)cc1	-95.2*
O=C(Nc1ccc(Oc2ccccc2)cc1)c1cc2cccnc2n(Cc2ccccc2)c1=O	-56.5
CN1C(=O)CN=C(c2ccccc2)c2cc(Cl)ccc21	-1.8
Cn1cccc1CN1CC2(CCN(c3ncccn3)C2)C1	-46.0
O=C(Nc1ccccc1)c1cc2cccnc2n(Cc2ccc(F)cc2)c1=O	78.1
Cc1ccc(N2CCC[C@@]3(C(=O)O)CN(C(C)C)C[C@H]3C2)nn1	172.3
